Measurements taken from the supplement of paper PMC3545927.
Some of the results follow. How many sequences the whole screen found active is unknown.

Target: furin, P09958
Assay: furin cleavage Z-score vs untreated control; higher = more cleavage, active = 3.5 or more, inactive = 1 or less, 8 variable residues between constant flanks
Outline: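 Magnetic beads held 8-mer peptides by the N-terminus, each fused to a cDNA oligonucleotide, and purified furin was added for 7.5, 15 or 30 min. Released DNA was sequenced after PCR adapter tagging. The cleavage Z-score is the log count relative to furin-free reactions, lowess-adjusted and divided by median absolute deviation.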
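Note: purified furin at 1:10 enzyme:substrate in 50 mM HEPES pH 7.5.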

Chain of furin, P09958 (P09958 whole entry): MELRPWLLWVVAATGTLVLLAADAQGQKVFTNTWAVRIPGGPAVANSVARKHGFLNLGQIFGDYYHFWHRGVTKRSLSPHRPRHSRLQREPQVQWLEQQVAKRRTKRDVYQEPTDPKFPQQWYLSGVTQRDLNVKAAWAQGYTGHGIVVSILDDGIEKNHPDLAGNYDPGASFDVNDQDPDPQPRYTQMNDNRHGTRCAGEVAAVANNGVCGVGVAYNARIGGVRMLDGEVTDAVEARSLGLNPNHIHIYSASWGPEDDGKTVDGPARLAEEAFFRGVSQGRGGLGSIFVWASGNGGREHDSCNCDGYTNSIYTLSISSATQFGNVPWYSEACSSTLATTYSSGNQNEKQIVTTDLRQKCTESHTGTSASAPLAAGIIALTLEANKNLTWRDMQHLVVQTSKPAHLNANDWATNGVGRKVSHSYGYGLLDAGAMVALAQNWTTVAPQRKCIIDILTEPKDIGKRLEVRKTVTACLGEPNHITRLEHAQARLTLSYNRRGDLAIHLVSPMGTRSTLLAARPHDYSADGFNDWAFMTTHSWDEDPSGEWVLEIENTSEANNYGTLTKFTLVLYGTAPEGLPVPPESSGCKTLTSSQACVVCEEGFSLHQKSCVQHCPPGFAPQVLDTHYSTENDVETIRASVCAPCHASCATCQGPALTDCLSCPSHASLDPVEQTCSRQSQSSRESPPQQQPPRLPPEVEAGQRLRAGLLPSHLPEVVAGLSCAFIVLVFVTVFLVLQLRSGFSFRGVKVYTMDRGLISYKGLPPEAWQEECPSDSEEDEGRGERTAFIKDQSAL

Row | Sequence | furin cleavage Z-score (7.5 min) | furin cleavage Z-score (15 min) | furin cleavage Z-score (30 min)
1 | CASWDQMWKCAGNASASA [HC962] | 1.5 | -0.918 (inactive) | -0.53 (inactive)
2 | CAAAEEQKLPAGNASASA [HC1378] | -1.36 (inactive) | -0.838 (inactive) | -1.05 (inactive)
3 | CAWMNRLIAFAGNASASA [HC1118] | 0.154 (inactive) | 0.647 (inactive) | 1.16
4 | CAHVPCHRPSAGNASASA [HC2315] | 1.79 | 0.404 (inactive) | 0.971 (inactive)
5 | CAMNECSQHLAGNASASA [HC1701] | -0.476 (inactive) | 0.465 (inactive) | 1.3
6 | CAEGVVCCSMAGNASASA [HC2136] | 0.615 (inactive) | 1.53 | -0.0256 (inactive)
7 | CAEVLYREFDAGNASASA [HC1010] | -0.000681 (inactive) | -0.163 (inactive) | -0.163 (inactive)
8 | CARGRRRRRTAGNASASA [FS-1399] | 6.1 (active) | 5.39 (active) | 6 (active)
9 | CARGRRKKKCAGNASASA [FS-1398] | 0.559 (inactive) | 2.05 | 2.1
10 | CAPVVPQSFQAGNASASA [HC769] | 0.521 (inactive) | -0.599 (inactive) | -1.31 (inactive)
11 | CARVKRYRQSAGNASASA [FS-2243] | 3.13 | 4.29 (active) | 5.21 (active)
12 | CARVKRPQLMAGNASASA [FS-2532] | 1.35 | -0.179 (inactive) | -0.384 (inactive)
13 | CARQKRRAKPAGNASASA [FS-1864] | 5.33 (active) | 6.71 (active) | 6.66 (active)
14 | CARVKRRLLMAGNASASA [FS-2318] | 1.78 | 2.84 | 5.21 (active)
15 | CARQKRREERAGNASASA [FS-1865] | -0.0741 (inactive) | 1.57 | 0.905 (inactive)
16 | CARVPRDWDPAGNASASA [FS-1940] | -0.333 (inactive) | -0.446 (inactive) | 1.11
17 | CAEVPCHRQSAGNASASA [HC2402] | 0.566 (inactive) | 0.909 (inactive) | 1.17
18 | CARVKRVSHSAGNASASA [FS-2619] | -0.25 (inactive) | 0.383 (inactive) | 1.16
19 | CARVKRRADPAGNASASA [FS-2197] | 8.92 (active) | 9.27 (active) | 8.27 (active)
20 | CARQKRNKIPAGNASASA [FS-2290] | 0.00727 (inactive) | -0.821 (inactive) | 0.672 (inactive)
21 | CAVMCCSMSYAGNASASA [HC2006] | 0.223 (inactive) | 0.521 (inactive) | 0.261 (inactive)
22 | CAVVCCPMSYAGNASASA [HC120] | -0.00854 (inactive) | 1.19 | 0.154 (inactive)

Row | Sequence | furin cleavage Z-score (7.5 min) | furin cleavage Z-score (15 min) | furin cleavage Z-score (30 min)
23 | CARVKRRIENAGNASASA [FS-2533] | 4.86 (active) | 7.07 (active) | 8.34 (active)
24 | CARVKRPIENAGNASASA [FS-2531] | -0.853 (inactive) | 0.717 (inactive) | -0.955 (inactive)
25 | CARVKRFIQEAGNASASA [FS-2099] | 5.75 (active) | 5.53 (active) | 5.92 (active)
26 | CARVKRQKISAGNASASA [FS-1939] | 2.51 | 3.08 | 4.8 (active)
27 | CARVKRTHVPAGNASASA [FS-2242] | 4.22 (active) | 8.01 (active) | 3.97 (active)
28 | CARSFRRIAGAGNASASA [FS-2804] | -0.414 (inactive) | -1.36 (inactive) | -1.34 (inactive)
29 | CASTMCSAHLAGNASASA [HC2506] | -0.111 (inactive) | 1.36 | 2.15
30 | CADSMEECSQAGNASASA [HC1817] | 1.19 | 1.94 | 0.888 (inactive)
31 | CAEYEVPCHRAGNASASA [HC2449] | -0.191 (inactive) | 0.0222 (inactive) | -0.958 (inactive)
32 | CANSSRSKKPAGNASASA [FS-947] | -0.794 (inactive) | -0.615 (inactive) | -1.7 (inactive)
33 | CARVKRNILAAGNASASA [FS-1872] | 5.27 (active) | 8.45 (active) | 8.24 (active)
34 | CARSIRDILAAGNASASA [FS-1840] | -1.31 (inactive) | 1.74 | 2.38
35 | CACVLRSKRDAGNASASA [FS-406] | 9.82 (active) | 8.74 (active) | 6.13 (active)
36 | CAHWSMSKRDAGNASASA [FS-335] | -1.15 (inactive) | 0.288 (inactive) | 0.917 (inactive)
37 | CACVSRSKRDAGNASASA [FS-407] | 13 (active) | 10.3 (active) | 7.76 (active)
38 | CASTPCSANLAGNASASA [HC2561] | 0.829 (inactive) | 0.852 (inactive) | 0.011 (inactive)
39 | CADVVTKLPLAGNASASA [HC1459] | 0.775 (inactive) | 0.418 (inactive) | 0.0796 (inactive)
40 | CARTSRRKRAAGNASASA [FS-1274] | 10.3 (active) | 9.52 (active) | 6.92 (active)
41 | CARTSRRKRYAGNASASA [FS-958] | 11.4 (active) | 13.5 (active) | 9.45 (active)
42 | CAFTEAMTRYAGNASASA [HC1540] | 1.26 | -0.149 (inactive) | -0.331 (inactive)
43 | CAPLAVMGSSAGNASASA [HC1462] | 0.481 (inactive) | 1.18 | -0.14 (inactive)
44 | CAPKARRKRYAGNASASA [FS-619] | 11.3 (active) | 13.4 (active) | 11.2 (active)
